According to PubChem BioAssay AID1159580 (chemical genetic matrix, 2015):
“And” between values parts separate entries of the source, which are not always exact repeats. Equal values may be shown once. Screen size: about 5,500 compounds; about 2,000 (36%) were called active. About 18% were inconclusive and are not listed. Rule as the data show it: active = normalized growth mostly below about 0.91 (no sharp cut-off); inconclusive = no clear call, values can overlap the other calls; inactive = mostly above about 0.92. The list shows a part of the results.

Assay: chemical genetic growth profiling, strain panel (AID 1159580);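 also: tested at 20 µM; growth read once vehicle control cultures reached saturation at 30 °C; 1 = growth at the plate median or of vehicle wells; lower values mean less growth of the strain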
Conditions: S. cerevisiae deletion strains, growth OD

Measured: normalized growth

Oc1ccc(Cl)cc1
inactive: locus YAL013W, strain DEP1, hits give low values 0.992 | locus YAL021C, strain ccr4, hits give low values 1.01 | locus YAL026C, strain drs2, hits give low values 1.03 | locus YAL030W, strain snc1, hits give low values 1.01 | locus YBL061C, strain skt5, hits give low values 1.01 | locus YBR009C, strain hhf1, hits give low values 1.01 | locus YBR021W, strain FUR4, hits give low values 0.971 | locus YBR023C, strain chs3, hits give low values 1.01 | locus YBR171W, strain sec66, hits give low values 1.02 | locus YBR229C, strain ROT2, hits give low values 0.986 | locus YBR231C, strain swc5, hits give low values 1 | locus YBR279W, strain paf1, hits give low values 1.01 | locus YCL011C, strain gbp2, hits give low values 1.01 | locus YCL016C, strain dcc1, hits give low values 1.02 | locus YCL029C, strain bik1, hits give low values 0.976 | locus YCL061C, strain MRC1, hits give low values 1.02 | locus YCL069W, strain vba3, hits give low values 1.01 | locus YCR088W, strain abp1, hits give low values 1.01 | locus YDL005C, strain med2, hits give low values 1.01 | locus YDL035C, strain GPR1, hits give low values 0.987 | locus YDL040C, strain nat1, hits give low values 1.01 | locus YDL074C, strain BRE1, hits give low values 1.01 | locus YDL101C, strain DUN1, hits give low values 0.985 | locus YDL134C, strain PPH21, hits give low values 0.975 | locus YDL185W, strain tfp1, hits give low values 0.98 | locus YDL192W, strain arf1, hits give low values 0.977 | locus YDR001C, strain nth1, hits give low values 1.01 | locus YDR069C, strain doa4, hits give low values 0.992 | locus YDR101C, strain arx1, hits give low values 0.973 | locus YDR137W, strain rgp1, hits give low values 1.04 | locus YDR159W, strain sac3, hits give low values 0.981 | locus YDR162C, strain NBP2, hits give low values 0.995 | locus YDR195W, strain ref2 1.02 | locus YDR297W, strain sur2, hits give low values 1.01 | locus YDR318W, strain mcm21, hits give low values 0.977 | locus YDR334W, strain swr1, hits give low values 1.01 | locus YDR335W, strain msn5, hits give low values 1 | locus YDR388W, hits give low values 0.962 | locus YDR392W, strain spt3, hits give low values 0.956 | locus YDR502C, strain sam2, hits give low values 0.979 | locus YEL003W, strain gim4, hits give low values 1.01 | locus YEL037C, strain rad23, hits give low values 1.01 | locus YEL061C, strain CIN8 (second series), hits give low values 1.01 | locus YEL061C, strain CIN8, hits give low values 0.993 | locus YER015W, strain faa2, hits give low values 1.01 | locus YER016W, strain bim1, hits give low values 0.997 | locus YER110C, hits give low values 0.973 | locus YER111C, strain swi4, hits give low values 1.01 | locus YER155C, strain BEM2 (second series), hits give low values 1.02 | locus YER155C, strain BEM2, hits give low values 0.987 | locus YER167W, strain BCK2, hits give low values 0.984 | locus YFR010W, strain ubp6, hits give low values 1 | locus YGL078C, strain dbp3, hits give low values 0.978 | locus YGL086W, strain mad1, hits give low values 1 | locus YGL167C, strain pmr1, hits give low values 1 | locus YGL173C, strain kem1, hits give low values 1 | locus YGL227W, strain vid30, hits give low values 1.01 | locus YGL240W, strain doc1, hits give low values 1 | locus YGL248W, strain PDE1, hits give low values 0.991 | locus YGL253W, strain hxk2, hits give low values 1.02 | locus YGR135W, strain pre9, hits give low values 0.978 | locus YGR229C, strain SMI1, hits give low values 0.996 | locus YGR252W, strain gcn5, hits give low values 1.05 | locus YHR013C, strain ard1, hits give low values 1.03 | locus YHR027C, strain rpn1, hits give low values 1.01 | locus YHR030C, strain SLT2, hits give low values 0.99 and 0.965 | locus YHR079C, strain IRE1 (second series), hits give low values 0.966 | locus YHR079C, strain IRE1, hits give low values 0.966 | locus YHR094C, strain hxt1, hits give low values 0.974 | locus YHR129C, strain ARP1, hits give low values 0.998 | locus YHR142W, strain chs7, hits give low values 1.02 | locus YHR200W, strain rpn10, hits give low values 0.98 | locus YIL066C, strain RNR3, hits give low values 0.992 | locus YIL073C, strain SPO22, hits give low values 0.942 | locus YIL125W, strain kgd1, hits give low values 0.975 | locus YIR030C, strain dcg1, hits give low values 0.98 | locus YJL092W, strain hpr5, hits give low values 1.02 | locus YJL095W, strain BCK1 (second series), hits give low values 1.01 | locus YJL095W, strain BCK1, hits give low values 1.01 and 0.962 | locus YJL115W, strain asf1, hits give low values 1.02 | locus YJL129C, strain trk1, hits give low values 0.99 | locus YJL134W, strain LCB3, hits give low values 0.991 | locus YJL154C, strain vps35, hits give low values 1.01 | locus YJL164C, strain tpk1, hits give low values 1 | locus YJL166W, strain qcr8, hits give low values 1.02 | locus YJL168C, strain set2, hits give low values 0.978 | locus YJL187C, strain SWE1 (second series), hits give low values 0.986 | locus YJL187C, strain SWE1, hits give low values 1.02 | locus YJR043C, strain POL32, hits give low values 1 | locus YJR066W, strain TOR1, hits give low values 0.934
